The values below come from PubChem BioAssay AID493248 (Broad Institute, 2011).

Among all 2,300 compounds or so, about 1,400 (61%) were called active. About 7% were inconclusive and are not listed. The rule behind the calls is not given here. The set was probably picked from earlier hits. The list is a sample of the results. Entries with a potency or affinity are not part of this list.

In this test the target is FAD-linked sulfhydryl oxidase ALR (Homo sapiens) (UniProt P55789). In words: ALR-catalysed DTT oxidation blockers – biochemical, H2O2 detection, luminescence, cherry-pick, dose response (AID 493248). Conditions: purified ALR, H2O2 HRP-luminol luminescence; at 10 µM (top of the series).
FAD-linked sulfhydryl oxidase ALR (Homo sapiens), sequence (P55789 whole entry, looked up): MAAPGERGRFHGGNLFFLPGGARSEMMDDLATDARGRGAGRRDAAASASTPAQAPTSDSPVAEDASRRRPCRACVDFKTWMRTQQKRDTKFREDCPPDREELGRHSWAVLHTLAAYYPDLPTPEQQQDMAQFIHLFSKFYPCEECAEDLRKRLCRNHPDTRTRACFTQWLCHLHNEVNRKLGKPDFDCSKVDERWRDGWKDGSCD
For the molecule `COC(=O)Cc1c(C)c2ccc(OC(=O)c3ccccc3)cc2oc1=O`, the activity change, negative = inhibition was 31.5%.
For `CCCN(Cc1ccc(N(CC)CC)cc1)CC1CC1`, the activity change, negative = inhibition is -0.019%.
For the molecule `CN(CC(=O)NC1CCCCC1)S(=O)(=O)c1cccc2cccnc12`, the activity change, negative = inhibition was determined as 5.38%.
As to `O=C(Cc1ccccc1)Nc1ccc(C(=O)Nc2ccccc2C(=O)O)cc1`, the activity change, negative = inhibition was determined as 5.48%.
As for `O=S(=O)(NCCCN1CCN(c2ccccc2F)CC1)c1cccc2cccnc12`, the activity change, negative = inhibition is 20.3%.
On to `O=C(O)c1cccc(NC(=O)c2cccc(S(=O)(=O)Nc3cccc([N+](=O)[O-])c3)c2)c1`, for which the activity change, negative = inhibition was -2.25%.
Take `CNCc1ccccc1Sc1ccc(O)c(O)c1`: the activity change, negative = inhibition was -78.5%.
For `CC(=O)c1c(C)oc(C)c1CSCc1ccc(C(=O)O)o1`, the activity change, negative = inhibition amounted to 16.7%.
With `CC(C)NC(=O)c1ccc(CSCc2ccccc2Cl)o1` the figure was -4.45%; with `Cc1cc(-c2ccccc2)nc2cc(C(=O)NCc3ccco3)nn12`, -17.4%; with `CCCc1nn2c(N)c(/C=C3\C=Nc4ccccc43)c(=O)nc2s1`, -38%.
Turning to `CS(=O)(=O)c1nsc2nc(=O)c(/C=C3\C=Nc4ccccc43)c(N)n12`, the activity change, negative = inhibition is -69.9%.
Next, `CCC(=O)Nc1ccc(C(=O)NCCCn2ccnc2)cc1`: 87.5%; `CCCC(=O)NC(c1ccc(N(C)C)cc1)c1ccc2cccnc2c1O` (centres undefined): 268%.
For the molecule `CC1=Nc2cccc3cccc(c23)N1C`, the activity change, negative = inhibition is -10.4%.
Turning to `Cc1nc(-c2cccc(N)c2)cs1`, the activity change, negative = inhibition is -3.17%.
As for `O=S(=O)(c1ccc(Cl)nc1)N1CCC(Cc2ccccc2)CC1`, the activity change, negative = inhibition was -5.04%.
As to `Cc1nc([N+](=O)[O-])c(Br)n1CC(=O)c1ccc(Cl)cc1`, the activity change, negative = inhibition was -18.7%.
With `CO/N=C/NC(=O)c1ccc([N+](=O)[O-])c(CS(=O)(=O)c2ccc(Cl)cc2)c1` the figure was 7.26%; with `Cc1nn(C(C)C(=O)N/N=C/c2ccc(N(C)C)cc2)c(C)c1[N+](=O)[O-]` (centres undefined), -45.7%.
With `COc1ccccc1-c1c(-c2ccc(O)cc2O)n[nH]c1C(F)(F)F` the figure was 267%; with `COc1cccc(Oc2cn[nH]c2-c2ccc(O)cc2O)c1`, -53.3%.
With `Cc1cc(/C=C2\C(=N)N3N=CSC3=NC2=O)c(C)n1Cc1ccccc1`, the activity change, negative = inhibition was -36.4%.
With `Cn1nnnc1SCc1csc(Nc2ccccc2)n1`, the activity change, negative = inhibition was -51.7%.
Take `CCN1C(=O)/C(=C/N(C)C)c2ccccc21`: the activity change, negative = inhibition worked out at 14.1%.
Next, `Cc1ccc(-c2nc(-c3ccc(Cl)cc3)sc2CC(=O)O)c(C)c1`: -95.8%; `CCCCC(=O)Nc1ccnc(-c2cccnc2)n1`: 34%.
With `Cc1ccc(-c2sc(-c3cccnc3)nc2CC(=O)O)cc1`, the activity change, negative = inhibition was -3.54%.
With `O=C(Cc1cccs1)N/N=C\c1ccc(O)cc1`, the activity change, negative = inhibition is -96.8%.
For `CN(C)c1cccc2c(/C=N/O)ccc(N(C)C)c12`, the activity change, negative = inhibition turned out to be 3.9%.
Next, `Cc1ccc(C(=O)Nc2cccc([N+](=O)[O-])c2)cc1S(=O)(=O)Nc1ccc(C(=O)O)cc1`: -15%; `COc1cccc2sc(Nc3nnc(-c4ccccc4Cl)o3)nc12`: -55.9%.
Take `Cc1onc(C(=O)N2CCN(c3ccccc3)CC2)c1[N+](=O)[O-]`: the activity change, negative = inhibition was -51.4%.
As to `Cc1noc(C(=O)N2CCN(c3ccccc3)CC2)c1Cl`, the activity change, negative = inhibition was -27.4%.
Next, `c1ccc2c(c1)CC(N1CCCCC1)c1ccccc1N2` (centres undefined): -14.9%; `C=CCNC(=O)c1ccccc1S(=O)c1ccccc1C#N` (centres undefined): -6.74%.
Take `Nc1nc(CN2CCN(C(=O)c3ccco3)CC2)nc(Nc2cccc(Cl)c2)n1`: the activity change, negative = inhibition was -24.8%.
With `CN1CCN(S(=O)(=O)c2ccc(N)cc2)CC1`, the activity change, negative = inhibition is -29.3%.
In the case of `Brc1ccc(-c2ncc3ccccn23)cc1`, the activity change, negative = inhibition is -33.1%.
On to `Cc1nn(C)c(Sc2ccccc2N)c1[N+](=O)[O-]`, for which the activity change, negative = inhibition is -39.9%.
Next, `O=[N+]([O-])c1ccc2c(c1)CNc1ccccc1O2`: -57.2%.
With `O=C(O)c1ccccc1CSC1=NCCS1` the figure was -98.5%; with `CC(=O)Nc1ccc(SC[C@H](CC(C)C)N2CCN(CC(C)C)CCC2=O)cc1`, 0.961%; with `O=C(O)c1ccc(-n2c(/C=C/c3cccc([N+](=O)[O-])c3)nc3ccccc3c2=O)cc1`, -30.3%.
Regarding `CC1CCN(CCCNC(=O)c2ccc(CSCc3cccc(Cl)c3)o2)CC1`, the activity change, negative = inhibition was determined as 26.9%.
As for `COc1cccc(N2CCN(C(=O)c3cc(C)oc3C)CC2)c1`, the activity change, negative = inhibition was -48.7%.
In the case of `O=C(c1ccc(CS(=O)Cc2ccccc2Cl)o1)N1CCN(c2cccc(Cl)c2)CC1` (centres undefined), the activity change, negative = inhibition is 45.7%.
`O=C(c1ccc(CS(=O)(=O)c2ccc(Br)cc2)o1)N1CCCC1`: the activity change, negative = inhibition was 43.5%.
Next, `COc1ccc(-c2coc3cc(O)ccc3c2=O)cc1O`: -45.2%; `COC(=O)c1c(-c2ccc(C)cc2)csc1N`: -4.41%; `Cc1cccc(C(=O)Nc2ccc(O)cc2)c1`: -86.3%.
With `COc1ccccc1C(=O)Nc1nc2nc(-c3ccccc3)cc(=O)n2[nH]1` the figure was -46.5%; with `Cc1oc(-c2ccccc2)cc1C(=O)Nc1cccc(C(=O)O)c1`, -45.5%.
Next, `Cc1cc(C)nc(NS(=O)(=O)c2ccc(NC(=O)Cc3ccccc3F)cc2)n1`: -98.5%.
Turning to `c1ccc(CCCN2CCN(c3ccccc3)CC2)cc1`, the activity change, negative = inhibition was -9.66%.
As to `O=C(CCCC1=NS(=O)(=O)c2ccccc2N1)N1CCN(c2ccc(Cl)cc2)CC1`, the activity change, negative = inhibition was -50.1%.
Consider `Cc1nc2nc(C)c(CCC(=O)N3CCN(c4ccccc4)CC3)c(C)n2n1`, for which the activity change, negative = inhibition is -54.1%.
Turning to `COC(=O)c1ccc(NC(=O)CN2CCN(c3ccccc3)CC2)cc1`, the activity change, negative = inhibition was -30.3%.
On to `Cc1nn(-c2ccccc2)c2nc(-c3ccco3)cc(C(=O)O)c12`, for which the activity change, negative = inhibition was -53.4%.
